Assay results as given in PubChem BioAssay (Tox21).
Results filed as inconclusive are left out. Entries that show only a call come without a potency. Activity calls are given as the source filed them. The call rests on the fitted dose curve; in most records, active means well fitted cell-killing curve with a large enough effect in the repeat runs; inconclusive means weak or mixed curves, or effect the other way; inactive means flat fitted curve, though single readings scatter.

Assay: qHTS RealTime-Glo MT Cell Viability Assay in HEK293 cells - 8 hour (AID 1224887); further: top concentration of the series differs between compounds; nearly all actives have a fitted effect of over 50% in size
Conditions: RealTime-Glo luminescence; series mostly up to 76.8 µM
Excerpt: U.S. Tox21 Program National Center for Advancing Translational Sciences [NCATS] NIH Chemical Genomics Center [NCGC] U.S. Environmental Protection Agency [EPA] National Institutes of Environmental Health Sciences [NIEHS] National Toxicology Program [NTP] U.S. Food and Drug Administration [FDA] Tox21 Assay Overview: Measure of cell viability is critical in the cell-base assay. Analysis of cell viability is necessary for the characterization of cell responses to cytotoxic drugs and environmental stress. A RealTime-Glo MT Cell Viability Assay to monitor cell viability in real time of continues cell culture during 40 hours of compound treatment was used to screen Tox21 10K library compounds in Hek293 cells. The RealTime-Glo MT Cell Viability Assay is a nonlytic, homogeneous, bioluminescent method to measure cell viability in real time using a simple, plate-based method. The assay involves adding NanoLuc luciferase and a cell-permeant prosubstrate to cells in culture. Viable cells reduce the proprietary prosubstrate to generate a substrate for NanoLuc luciferase. This substrate diffuses from cells into the surrounding culture medium, where it is rapidly used by the NanoLuc Enzyme to produce a luminescent signal. The signal correlates with the number of viable cells, making the assay well suited for cytotoxicity studies.
Tox21 Assay Protocol Summary: The mixture of Hek293 cell suspension and reagents were dispensed at 600cells/6 ul/well in 1536-well tissue culture treated black solid bottom plates using a Multidrop dispenser. After the assay plates were incubated at a 37 C/5% CO2 incubator for 5 hours, 23 nL of compounds dissolved in DMSO, positive and negative controls was transferred to the assay plate by a pintool work station. The plates were incubated at 37 C for 40 hours. The luminescence intensity were measured at 0h, 8h, 16h, 24h, 32h and 40h time points using ViewLux plate reader during compound treatment.

Row | Compound | Potency | activity change, negative = cytotoxicity
1 | O=C1Nc2cc(Cl)ccc2Oc2ccccc21 | inactive | 
2 | CCOc1ccc(NC(=O)CC(C)=O)cc1 | inactive | 
3 | Cc1ncsc1CCO | inactive | 
4 | NC(=S)N/N=C/c1cccnc1 | inactive | 
5 | CC(C)CCCC(C)CCO (stereo not given) | inactive | 
6 | Cc1ccc(C(C)c2ccc(C)c(C)c2)cc1C | inactive | 
7 | N#CCCNCCC#N | inactive | 
8 | CCN(CC)CCNC(C(=O)OCCC(C)C)c1ccccc1 (stereo not given) | inactive | 
9 | O=C(O)C(c1ccc(Cl)cc1)c1ccc(Cl)cc1 | inactive | 
10 | CCCCc1cc2ccccc2c(OCCN(C)C)n1 | inactive | 
11 | c1ccc(CNCc2ccccc2)cc1 | inactive | 
12 | CC(C(=O)O)c1ccc(-c2ccccc2)c(F)c1 (stereo not given) | inactive | 
13 | CNS(=O)(=O)Cc1ccc2[nH]cc(CCN(C)C)c2c1 | inactive | 
14 | Cc1cc(NC(=O)C(=O)O)cc(C)c1Oc1ccc(O)c2c1CCC2 | inactive | 
15 | C=Cc1c(C)c2cc3[nH]c(cc4nc(cc5nc(cc1[nH]2)C(C)=C5CCC(=O)O)C(CCC(=O)O)=C4C)c(C)c3C=C | inactive | 
16 | CCCCCCCC/C=C\CCCCCCCC(N)=O | inactive | 
17 | O=C(c1ccc(O)cc1)c1ccc(O)cc1 | inactive | 
18 | CN(C(=O)CCCOc1ccc2[nH]c(=O)ccc2c1)C1CCCCC1 | inactive | 
19 | CC(C)c1ccc2c(C(C)C)cc(C(C)C)c(S(=O)(=O)O)c2c1 | inactive | 
20 | C=CC[N+]1([C@H]2C[C@H]3[C@@H]4CC[C@H]5C[C@H](OC(C)=O)[C@@H](N6CCCCC6)C[C@]5(C)[C@H]4CC[C@]3(C)[C@H]2OC(=O)CC)CCCCC1 | inactive | 

Row | Compound | Potency | activity change, negative = cytotoxicity
21 | SC1CCCC1 | inactive | 
22 | Cc1ccc(O)c([C@H](CCN(C(C)C)C(C)C)c2ccccc2)c1 | inactive | 
23 | CCCCC(CC)(CO)CO | inactive | 
24 | Nc1nc(N)c2nc(CNc3ccc(C(=O)N[C@@H](CCC(=O)O)C(=O)O)cc3)cnc2n1 | inactive | 
25 | COC(Cc1ccccc1)OC | inactive | 
26 | C=C(C)C(=O)OCCOc1ccccc1 | inactive | 
27 | COC(=O)CSc1cc(N=c2sc(=O)n3n2CCCC3)c(F)cc1Cl | inactive | 
28 | CC1=CC(=O)/C(=C(/C)O)C(=O)O1 | inactive | 
29 | NC(N)=N/N=C/c1c(Cl)cccc1Cl | inactive | 
30 | O=C(O)Cc1cc(I)c(Oc2ccc(O)c(I)c2)c(I)c1 | inactive | 
31 | O=C(O)[C@@H]1[C@H]2C[C@H]3c4[nH]c5ccccc5c4CCN3C[C@@H]2CC[C@@H]1O | inactive | 
32 | C=CC(C)(CCC=C(C)C)OC(=O)c1ccccc1 (stereo not given) | inactive | 
33 | CC(C)(C)C(=O)OCOP(=O)(COCCn1cnc2c(N)ncnc21)OCOC(=O)C(C)(C)C | inactive | 
34 | O=C(c1ccccc1)c1ccc2n1CCC2C(=O)O (stereo not given) | inactive | 
35 | O=C(CCN1CCN2CCCC2C1)N1c2ccccc2Sc2ccc(Cl)cc21 (stereo not given) |  | -6.11% [at 15.8 µM] (inactive)
36 | O=C(O)/C=C/c1cnc[nH]1 | inactive | 
37 | C=C(C)C(=O)OC(C)C | inactive | 
38 | CC(C)CC=O | inactive | 
39 | C=CC(=O)OCCOC(=O)CCC(=O)O | inactive | 
40 | O=C(Cl)c1ccc([N+](=O)[O-])cc1 | inactive | 
